# From PubChem
# Rows were chosen to be rich in hits. Some 1.5% of all compounds tested hit in one or more screens of this group.
# IDE cell inh: cellular human IDE inhibition; HEK cells, FAbetaB cleavage, fluorescence polarization; P14735; 320,000 compounds, 0.41% hits; AID 434962; inhibition, % at 5.59 µM;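 active = percent inhibition above the average of all tested compounds plus 3 SD, set per screening campaign, cut at about 16% in these data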;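 note: IDE supplied by intact live HEK cells; FP after avidin binding of uncleaved biotin substrate so inhibition keeps polarization high; 0% = DMSO wells and 100% = 60 µM reference IDE inhibitor Ii1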
# Target sequence (P14735 whole entry, looked up): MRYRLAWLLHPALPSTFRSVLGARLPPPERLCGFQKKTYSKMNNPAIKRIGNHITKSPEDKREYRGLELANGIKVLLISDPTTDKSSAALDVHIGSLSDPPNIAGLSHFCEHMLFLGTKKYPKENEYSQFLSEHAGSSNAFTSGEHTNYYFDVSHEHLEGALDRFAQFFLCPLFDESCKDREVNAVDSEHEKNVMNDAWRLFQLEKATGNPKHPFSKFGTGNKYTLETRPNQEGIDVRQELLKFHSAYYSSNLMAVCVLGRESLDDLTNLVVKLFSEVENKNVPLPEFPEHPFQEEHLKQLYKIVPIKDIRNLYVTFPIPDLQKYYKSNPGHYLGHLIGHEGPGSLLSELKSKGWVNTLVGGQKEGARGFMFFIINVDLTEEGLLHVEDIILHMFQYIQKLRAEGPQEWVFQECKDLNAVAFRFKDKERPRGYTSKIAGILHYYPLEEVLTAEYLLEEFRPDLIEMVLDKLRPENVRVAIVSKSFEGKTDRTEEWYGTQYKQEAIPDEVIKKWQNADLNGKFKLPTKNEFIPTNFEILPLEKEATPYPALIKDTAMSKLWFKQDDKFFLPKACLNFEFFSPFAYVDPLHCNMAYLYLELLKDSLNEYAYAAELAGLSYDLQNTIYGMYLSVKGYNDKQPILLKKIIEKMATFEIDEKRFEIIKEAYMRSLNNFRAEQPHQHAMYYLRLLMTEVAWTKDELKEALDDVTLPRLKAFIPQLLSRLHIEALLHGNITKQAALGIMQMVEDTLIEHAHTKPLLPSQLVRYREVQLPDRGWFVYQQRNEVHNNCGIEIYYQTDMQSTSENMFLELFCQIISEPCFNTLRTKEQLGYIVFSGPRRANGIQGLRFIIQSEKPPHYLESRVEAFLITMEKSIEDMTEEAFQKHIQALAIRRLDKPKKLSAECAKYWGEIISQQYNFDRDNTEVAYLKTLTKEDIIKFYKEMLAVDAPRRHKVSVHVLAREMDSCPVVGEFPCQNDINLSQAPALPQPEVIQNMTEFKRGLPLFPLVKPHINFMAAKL
# CRFR2-BP antag: CRF-BP/CRF-R2 complex antagonism. inhibition, % at 11.8 µM. 350,000 compounds, 0.59% hits. AID 588475. HEK293 CRF-R2/CRF-BP, CRF-induced calcium fluorescence;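 active = inhibition of the ligand-induced calcium signal above about 50% at the single tested concentration, limit read from the data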
# IDE cell activ: boosts human insulin-degrading enzyme activity in HEK cells; FAbeta-B cleavage, fluorescence polarization; 0% vehicle, 100% cell-free pure enzyme wells; activation, % at 5.96 µM; AID 493087; 340,000 compounds, 0.073% hits;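 active = activation above the mean of all tested compounds plus 3 SD, set per screening campaign, cut at about 17% in these data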
# RTF Ca sens act: cardiac RTF calcium sensitization; P19429+P45379; IANBD-labeled TnC RTF fluorescence at EC20 calcium; 0% EC20 calcium, 100% full calcium; activation, % at 7.2 µM; 340,000 compounds, 0.24% hits;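 active = activation above the mean over all tested compounds plus 3 SD, cut at about 30% in these data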;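 note: rise in fluorescence read as greater calcium sensitivity of cardiac thin filaments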
# CRFBP-R2 agonist: agonists of human CRF-binding protein/CRF-R2 receptor complex; HEK293 CRF-R2/CRF-BP, calcium dye fluorescence (FLIPR); percent of saturating CRF peptide response; activation, % at 13.2 µM; 350,000 compounds, 0.46% hits;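 active = activation of at least 50%, plus an integration ratio under a set limit after plate pattern correction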;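 note: plate controls were neutral control wells without compound for no effect and CRF at EC100 for full effect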
# Cardiac RTF inh: cardiac RTF calcium desensitization | inhibition, % at 7.15 µM | P19429+P45379 | 340,000 compounds, 0.12% hits | AID 493244 | IANBD-labeled cardiac RTF, Ca2+ fluorescence;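 active = inhibition above the mean inhibition of all tested compounds plus 3 SD, cut at about 17% in these data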;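 note: assay run at fixed EC70 calcium of 1.6 mM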
# * marks the source's active call; other numbers are inactive results; . = no result shown.
SMILES,IDE cell inh,CRFR2-BP antag,IDE cell activ,RTF Ca sens act,CRFBP-R2 agonist,Cardiac RTF inh
O=C(NC(=S)NNC(=O)c1ccccc1O)c1ccccc1,0,-6,2,-2,15,4
COc1ccc(NC(=O)C(Sc2ccccc2)c2ccccc2)c(OC)c1 (centres undefined),9,51*,7,2,2,0
COc1ccc(NS(=O)(=O)c2c(C)n(C)c(=O)n(C)c2=O)cc1OC,0,82*,7,2,0,-8
Cc1ccc(CNC(=O)c2nnn(CC(=O)Nc3cccc(C)c3C)c2N)cc1,-6,16,3,0,2,-1
CCN(CC)c1ccc2cc(-c3nc(-c4cc5ccccc5oc4=O)cs3)c(=O)oc2c1,.,-129,-68,95*,195*,-186
Cc1cc(C)nc(/N=C(\N)Nc2ccc(OCCC(C)C)cc2)n1,-1,-35,4,-9,75*,-5
O=C(Nc1ccc(F)c(F)c1)C1CCN(S(=O)(=O)c2cccs2)CC1,7,-9,4,-3,-4,0
CNc1nc(N(C)C)nc(N(C)C)n1,-1,-134,1,0,72*,6
CSc1cccc(NC(=O)C(C)C)c1,-3,51*,5,3,-3,3
O=C(Nc1ccccc1)c1ccc(NCCc2ccccc2)c([N+](=O)[O-])c1,1,16,6,96*,-2,-5
O=C(N/N=C/c1cc(Br)cc(Br)c1O)c1cccc(S(=O)(=O)N2CCOCC2)c1,1,-54,11,2,69*,-11
CC(=O)c1ccc(N2CCN(C(=O)CCS(=O)(=O)c3ccc4c(c3)CCN4C(C)=O)CC2)cc1,-2,80*,5,-1,0,-6
O=C(O)C(Cc1ccccc1)N1C(=O)/C(=C/c2ccccc2)SC1=S (centres undefined),-3,32,2,-4,-1,-7
Cc1ccn2cc(CSc3ccccc3N)nc2c1,0,61*,7,-1,-6,4
Cc1ccc2c(c1)-c1[nH]c(=S)ncc1CS2,19*,3,-12,-1,-1,-6
COc1cc(NC(=O)COC(=O)c2cnccn2)c(C)cc1[N+](=O)[O-],3,6,-3,4,-1,-9
O=C(Nc1ccc(C(=O)N2CCCC2)cc1)C1CCCCC1,.,-2,4,2,4,-7
CC1(C)Cc2c(sc3[nH]c(=O)n(CC(=O)NCC4CCCO4)c(=O)c23)CO1 (centres undefined),1,84*,3,6,1,-6
CSc1ccc(S(=O)(=O)NCC(=O)OCC(=O)N(C)Cc2ccccc2)cc1[N+](=O)[O-],7,13,0,0,0,-3
COc1ccccc1S(=O)(=O)N1CCn2cccc2C1C (centres undefined),.,103*,4,6,2,-3
CCCCn1c(N)c(N(CCOC)C(=O)c2c(-c3ccccc3)noc2C)c(=O)[nH]c1=O,-8,3,2,-3,-1,6
COC1(OC)C=CC(=O)C=C1NC(=O)c1ccccc1OC(C)=O,0,104*,-2,8,0,-2
COc1ccc(/C=C2\SC(=O)N(CCC(=O)N3CCN(C)CC3)C2=O)cc1,0,-14,3,54*,0,-3
OC(CNCCC1C=Nc2ccccc21)Cn1c2ccc(Cl)cc2c2cc(Cl)ccc21 (centres undefined),-7,-32,19*,-25,0,7
COc1cc(C=Nc2c(C)cc(C)cc2C)ccc1OC(C)=O,-3,51*,1,3,-1,-13
SMILES,IDE cell inh,CRFR2-BP antag,IDE cell activ,RTF Ca sens act,CRFBP-R2 agonist,Cardiac RTF inh
Cc1cc(C)c2c(CC(=O)Nc3nccs3)coc2c1,-1,99*,1,-3,3,-10
CCN1CCN(S(=O)(=O)c2ccc(C(=O)Nc3sc4c(c3C(N)=O)CCN(CC)C4)cc2)CC1,1,-24,-2,2,13,-8
O=C(c1ccccc1)c1coc2c1C(=O)c1ccccc1C2=O,2,-7,2,2,0,3
Cc1cccc(-c2nnc(NC(=O)c3ccc(Cl)cc3)o2)c1,6,25,4,5,108*,-3
COc1ccc(NS(=O)(=O)c2cc([N+](=O)[O-])ccc2N/N=C\c2c(C)[nH]c3ccccc23)cc1,1,-73,5,-2,48,-18
O=C(OCc1ccc2c(c1)OCO2)c1ccc(S(=O)(=O)N2CCCC2)cc1,-3,114*,3,-7,1,-9
NS(=O)(=O)c1ccc(CCNS(=O)(=O)c2cccc3nsnc23)cc1,1,-3,2,-9,-1,-4
CC(CCC(=O)NN)C1CCC2C3CCC4CC(O)CCC4(C)C3CCC12C (centres undefined),.,-20,4,-4,0,-1
CCOc1ncnc2c1[nH]c1ccccc12,18*,0,-12,3,-1,-1
CC(NC(=O)COC(=O)C1(C)CC1(Cl)Cl)c1ccccc1 (centres undefined),6,54*,1,0,0,-7
O=C(O)CN1C(=O)/C(=C/c2ccc(SCc3ccccc3)o2)SC1=S,.,-57,-12,35*,39,-45
Cc1cc(=O)[nH]c(SCC(=O)Nc2ccc(Br)cc2)c1C#N,3,63*,2,-1,67*,-13
O=c1[nH]c(CN2CCCCC2)ccc1O,.,-16,.,.,-1,.
CC1=C(C(=O)N(C)C)CC(CC(=O)NCCCCc2ccccc2)C(=O)N1CCCN1CCCC1=O (centres undefined),.,2,.,.,0,.
O=C1NC[C@@H](c2ccccc2)OC(=O)[C@@H](Cc2ccc(F)cc2)C/C=C\C[C@@H]1CC(=O)N(CCO)Cc1ccccc1,4,-4,-1,2,0,1
O=C(Nc1ccc(F)cc1)Nc1ccc(N2CCCC2)c(S(=O)(=O)Nc2ccccc2Cl)c1,9,-7,5,7,-1,-8
O=C(NC1CCCC1)c1sc(=S)n2c1[nH]c(=O)c1ccccc12,3,30,0,0,87*,5
O=C(NCc1ccccc1Cl)[C@@H]1CCCN1S(=O)(=O)c1ccc(Cl)cc1,6,2,8,2,-1,2
COc1cc(N2CCCC2)c(OC)cc1/C=C(/C#N)c1ccc(Br)cc1,5,-29,-7,30*,35,-15
CC1(O)c2ccccc2C(=O)N1CCc1ccccc1F (centres undefined),0,59*,2,1,-4,-4
Cn1nc(-c2ccccc2)c2nc3ccccc3nc21,1,-205,-3,52*,253,-9
Cc1ccc(C(=O)NC(=S)NNC(=O)c2ccccc2O)cc1,-7,12,7,-6,90*,-8
Cc1ccc(-n2cnnn2)c2cccnc12,2,-15,5,4,1,-3
